Compound activity: PubChem BioAssay, several laboratories
This is a sample that favours compounds with a hit; in the whole collection about 12% have one here.
D1 mod: D1 CRE-luciferase signal change, two-sided – cell-based, HEK293 D1, dopamine EC30, D1 allosteric modulator project, primary screen; D(1A) dopamine receptor (Homo sapiens), P21728; dopamine EC30 potentiation; actives deviate in either direction; B-score at 10 µM; 58,000 tested, 5.9% active; AID 641, 2007;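 active = luminescence count or its row- and column-corrected plate score outside the 99.7% band of the plate's sample wells, on either side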
PostGolgi ctrl: growth inhibition of yeast control strain, primary screen, counter-screen for post-Golgi transport modulator project | efflux-deficient yeast background strain, growth absorbance A615, 16 h | inhibition, % at 10 µM | 98,000 tested, 5% active | AID 738, 2007
Cav3 T inh: Cav3.2 calcium influx blockers – cell-based, Fluo-4 calcium fluorescence, FDSS, MLSMR library, primary screen; AID 449739, 2010; B-score at 10 µM; Cav3.2-expressing cells; active compounds read low; Voltage-dependent T-type calcium channel subunit alpha-1H (Homo sapiens), O95180; 100,000 tested, 4% active;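 active = single-dose well whose peak fluorescence ratio is a statistical outlier from its plate by either plate-standardised score or position-corrected B-score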
DAT uptake mod: changed hDAT dopamine uptake under cocaine IC80, either direction, primary screen, cocaine antagonist project, cell-based, LLC-PK1 hDAT, [14C]-dopamine uptake, MLSMR; Sodium-dependent dopamine transporter (Homo sapiens), Q01959; LLC-PK1 hDAT cells, [14C]-dopamine uptake with cocaine IC80; actives deviate in either direction; B-score at 10 µM; 110,000 tested, 1.3% active; AID 449768, 2010;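 active = Z score or B-score, a plate-position-corrected score, falls beyond the plate's 99.7% confidence bounds, in either direction; inactive = both scores lie inside the 99.7% bounds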;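 note: scored against the spread of the other compound wells on the same plate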
PostGolgi yeast: phenotypic screen on post-Golgi transport, primary screen; 98,000 tested, 0.9% active; post-Golgi transport phenotypic cell assay; inhibition, % at 10 µM;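 note: yeast cells grown in 1536-well plates; yeast grown about 18 h at 30C before absorbance read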
PLAP act: PLAP enzyme activators, biochemical, luminescence, HTS. Alkaline phosphatase, placental type (Homo sapiens), P05187. purified PLAP enzyme, luminescent substrate read-out; active compounds read high. activation fold at 20 µM. 96,000 tested, 1.2% active. AID 696, 2007; in the data active = activation fold above about 2
Target sequence (P05187 whole entry, looked up): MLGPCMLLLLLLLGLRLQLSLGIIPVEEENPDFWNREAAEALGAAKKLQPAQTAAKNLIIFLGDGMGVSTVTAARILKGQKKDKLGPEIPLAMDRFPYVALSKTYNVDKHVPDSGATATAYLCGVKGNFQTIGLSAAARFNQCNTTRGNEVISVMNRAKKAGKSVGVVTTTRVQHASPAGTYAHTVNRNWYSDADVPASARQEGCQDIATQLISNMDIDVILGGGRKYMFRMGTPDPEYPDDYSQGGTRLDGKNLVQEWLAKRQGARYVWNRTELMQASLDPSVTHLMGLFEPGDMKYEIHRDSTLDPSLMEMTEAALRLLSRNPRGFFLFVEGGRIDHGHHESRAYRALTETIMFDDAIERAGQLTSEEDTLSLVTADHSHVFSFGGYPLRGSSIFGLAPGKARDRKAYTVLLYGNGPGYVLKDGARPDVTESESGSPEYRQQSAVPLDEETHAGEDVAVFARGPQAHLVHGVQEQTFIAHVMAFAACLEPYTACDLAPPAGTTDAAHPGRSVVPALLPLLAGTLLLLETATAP
The depositor's hits bear a star; . = no result shown. Cut-off read from the data, not from the text of the source, unless noted: active = inhibition above about 30%; inactive = the rest.

SMILES	D1 mod	PostGolgi ctrl	Cav3 T inh	DAT uptake mod	PostGolgi yeast	PLAP act
S=C1NCCc2ccc(Cl)cc2C1c1ccccc1 (stereo not drawn)	.	.	-2.7	1.6	.	.
O=C(COC(=O)C12CC3CC(CC(O)(C3)C1)C2)Nc1ccccc1OC(F)F	0.8	15	1	-0.31	-5	0.9
Cc1cc(Cl)cc(Cl)c1OCCOc1cccc2cccnc12	.	32*	-0.14	-0.15	-10	0.8
COC(=O)c1c(NS(=O)(=O)Cc2ccccc2)sc2c1CCCC2	.	41*	-4.2	-0.75	-5	1.5
O=C(CSc1nnc(C2COc3ccccc3O2)o1)N1CCCc2ccccc21 (stereo not drawn)	0.22	27	-10*	0.73	-4	0.8
CC(=O)c1ccc(NC(=O)c2cn(-c3ccccc3)nc2-c2ccncc2)cc1	.	.	-0.095	-0.93	.	.
O=C(c1ccccc1)N1CCN(Cc2ccccc2)CC1	.	.	-0.0077	-0.93	.	.
CN(C)C=Nc1ccc2nn(-c3ccccc3)nc2c1	-2.5*	13	0.76	0.069	-2	1.1
O=C(C1CCN(S(=O)(=O)N2CCOCC2)CC1)N1CCOCC1	0.49	31*	0.32	-1.1	0	0.9
O=C(CCCNC(=O)/C(=C\c1ccc(F)cc1)NC(=O)c1ccccc1)OCc1ccccc1	.	6	-2.6	-1.7	0	1
CN(C)S(=O)(=O)c1cccc(NC(=S)Nc2cc(Cl)cc(Cl)c2)c1	.	84*	.	-2.4	97*	1.5
Cc1ccc(CNC(=O)CSc2nc(N3CCCCC3)nc(N3CCCCC3)n2)cc1	-0.052	46*	-3.8	0.58	-6	1.6
COc1ccc2c(c1)C(C)CC(C)(C)N2C(=O)CSc1ncn[nH]1 (stereo not drawn)	0.12	0	-1	0.53	-7	2.4*
CC(C)(C)Nc1nc(NN)nc(NC(C)(C)C)n1	.	6	-0.76	0.11	3	1.1
CC(C)(C)C1CCc2[nH]nc(C(=O)O)c2C1 (stereo not drawn)	-0.24	-8	1.1	0.22	-4	1.5
CN(C)Cc1cc(C(C)(C)c2cc(CN(C)C)c(O)c(CN(C)C)c2)cc(CN(C)C)c1O	-0.88	-2	0.42	-0.62	1	.
Cn1c(C(=O)NCc2ccccn2)cc2c(=O)n(C)c3ccccc3c21	0.56	-8	1.1	-0.67	1	1.7
CCCC1COC(Cn2cncn2)(c2ccc(C)cc2)O1 (stereo not drawn)	2.5	93*	0.072	0.22	101*	1
Cc1nc2c3ccccc3[nH]c(=O)n2n1	0.63	.	0.53	-0.52	.	.
O=C(Cn1ccc2ccccc2c1=O)NCCC(=O)NC1CCN(Cc2ccccc2)CC1	-0.17	49*	-0.055	-1.7	-3	1.5
NC(=O)c1c(NC(=O)c2cccs2)sc2c1CCCCCC2	0.3	68*	0.37	0.17	10	0.8
O=C(N/N=C/c1ccc(Br)cc1)c1ccccc1-n1cccc1	.	31*	-2.6	-0.22	-1	1
CC(=O)c1ccc(N(C)C)c2c(N(C)C)cccc12	-0.87	3	-2.1	-1.2	-3	0.9
N#Cc1ccc(CSc2nnc(COc3ccccc3)n2-c2ccccc2)cc1	.	21	-0.76	0.71	-4	1.3
Clc1cccc(Cl)c1/C=C/c1nc2ccccc2[nH]1	.	66*	-3.4	-0.026	8	0.9
SMILES	D1 mod	PostGolgi ctrl	Cav3 T inh	DAT uptake mod	PostGolgi yeast	PLAP act
CCCCCCN1C=CC(=C/C=C(\C#N)C(=O)OCC)C=C1	.	4	-3.3*	-2.1	2	0.8
COc1ccc(C(OC(=O)c2ccco2)C(=O)NCC2CCCO2)cc1 (stereo not drawn)	0.58	-3	-0.22	-7.3*	-7	1
O=c1cc(-c2ccccc2Cl)oc2c(NS(=O)(=O)c3cccs3)ccc(O)c12	.	.	-2.7	0.52	.	.
CC(C)(C)S(=O)(=O)c1cnc2c(-c3ccc(Cl)cc3)cnn2c1N	.	34*	1.1	-0.058	4	1
O=C1N[C@@H](Cc2ccccc2)C(=O)N2[C@@H]1C[C@@]1(Br)c3ccccc3N(S(=O)(=O)c3ccccc3)[C@@H]21	.	.	-1.3	-0.98	.	.
O=C(NCCc1cccs1)C1CC(c2c(Cl)cccc2Cl)=NO1 (stereo not drawn)	.	15	0.75	0.74	5	0.8
CCOC(=O)c1sc(NC(=O)c2sccc2C)cc1C	.	2	.	0.054	-9	1
Cc1ccccc1OCCCCc1c(C)n[nH]c1C	-1.5	46*	-4.4	-0.34	2	1.3
COC(C(=O)Nc1ccc(S(=O)(=O)N2CCCCC2)cc1)c1ccccc1 (stereo not drawn)	.	9	.	0.22	-8	2*
Cc1onc(-c2ccccc2)c1C(=O)Nc1nc(-c2cc(F)ccc2F)cs1	.	0	-1.1	-0.94	-2	0.9
CCCCCc1c2c(cc(O)c1C(=O)O)OC(=O)c1c(cc(OC)cc1C(=O)CCCC)O2	.	.	-3.9*	5.3*	.	.
CN(C)c1ncc(S(=O)(=O)c2ccc(Cl)cc2)c(-c2ccccc2)n1	.	23	-1.3	-0.0029	-4	1
Cc1nc2cc(-c3cccc(F)c3)nn2c(C)c1CCC(=O)NC(C)CCc1ccco1 (stereo not drawn)	-1.5	30	-5.5*	1.4	41*	1.6
CCOC(=O)C1CCCN(c2c(NCCN3CCCCC3C)c(=O)c2=O)C1 (stereo not drawn)	.	-2	1.1	-0.83	-6	1
O=C(Nc1ccc2c(c1)OCO2)C(c1ccc(Cl)cc1)N1CCN(C(=O)c2ccco2)CC1 (stereo not drawn)	-0.086	12	-4.3*	2.4*	7	1.9
CC1=C/C(=N\OS(=O)(=O)c2ccccc2)C(C)=CC1=O	.	48*	2.5	-0.025	36*	1
N=c1c2c(-c3ccccc3)c(-c3ccccc3)n(Cc3ccco3)c2ncn1Cc1ccco1	-2.7	48*	-9.3*	0.27	91*	1.2
CCOC(=O)C1CCCN(C(=S)Nc2cc(C)cc(C)c2)C1 (stereo not drawn)	.	1	0.43	0.59	4	1.5
